# Data taken from PubChem BioAssay AID463082 (The Scripps Research Institute Molecular Screening Center, 2010).
# In all, about 330,000 compounds went through this assay and about 4,900 (1.5%) were called active.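 Rule for the calls: active = inhibition above the mean inhibition across the screen plus 3 SD (cut at about 25% in these data); inactive = the rest.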 The list comes from a sample in which actives are over-represented; it also holds similar structures and randomly drawn compounds.
# Molecular target: Platelet-activating factor acetylhydrolase (Homo sapiens) (UniProt Q13093)
# Sequence (Q13093 whole entry, looked up): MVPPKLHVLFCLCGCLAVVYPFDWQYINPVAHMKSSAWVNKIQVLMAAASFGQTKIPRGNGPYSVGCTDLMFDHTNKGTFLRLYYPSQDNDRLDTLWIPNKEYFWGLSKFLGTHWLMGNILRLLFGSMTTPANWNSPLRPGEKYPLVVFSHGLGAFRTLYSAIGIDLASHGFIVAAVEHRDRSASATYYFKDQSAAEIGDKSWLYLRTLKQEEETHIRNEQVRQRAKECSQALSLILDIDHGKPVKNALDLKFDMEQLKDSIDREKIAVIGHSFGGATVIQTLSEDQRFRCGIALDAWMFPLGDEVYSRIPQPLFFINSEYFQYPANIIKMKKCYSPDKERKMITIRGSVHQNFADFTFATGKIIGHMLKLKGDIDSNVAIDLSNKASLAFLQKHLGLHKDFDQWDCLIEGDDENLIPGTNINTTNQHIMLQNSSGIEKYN
# Test: pPAFAH enzyme inhibitors, primary screen, biochemical, fluorescence polarization, human (AID 463082);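 note: inhibitors block binding of the rhodamine activity-based probe so polarization drops; 0% = enzyme with DMSO and 100% = wells lacking pPAFAH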
# Conditions: recombinant pPAFAH, FP-rhodamine probe fluorescence polarization; at 3.39 µM; stronger effect = higher value
row,Compound,inhibition
1,Cc1c(C(=O)N/N=C/c2ccccc2)[nH]c2c([N+](=O)[O-])cccc12,2.71% (inactive)
2,Cc1ccc(-c2ccnc3[nH]n(-c4ccccc4)c(=O)c23)cc1,2.79% (inactive)
3,NC(=O)c1c(NC(=O)CSc2nnc(-c3ccco3)n2N)sc2c1CCCC2,24.9% (active)
4,COc1ccc(C2C(C#N)=C(N)Oc3cc(N)ccc32)cc1OC (stereo unspecified),26% (active)
5,O=C(COc1ccc(NC(=O)c2ccccc2[N+](=O)[O-])cc1)c1ccc(F)cc1,0.54% (inactive)
6,COC(=O)c1ccc(CNC(=O)c2ccc3oc(C(C)C)nc3c2)cc1,-0.67% (inactive)
7,Cc1ccc(-n2c(C)cc(/C=N\NC(=O)CC(=O)NC(C)C)c2C)cc1,1.94% (inactive)
8,Cn1c2ccccc2c2cc(/C=C(\NC(=O)c3ccccc3)C(=O)NCC(=O)O)ccc21,24.7% (active)
9,COc1ccc(-c2n[nH]c(C)c2-c2ccccc2OC)c(O)c1,4.94% (inactive)
10,CN(C)c1nccc(NCc2ccccc2)c1C#N,5.61% (inactive)
11,CCCCC(=O)Nc1ccc2c(c1)C(=O)NC2=O,34.6% (active)
12,CC(C)c1ccc(-c2noc(C3CCCN(S(C)(=O)=O)C3)n2)cc1 (stereo unspecified),26.1% (active)
13,CCC1CCCCN1C(=S)NC(=O)c1ccco1 (stereo unspecified),-4.39% (inactive)
14,COCCCNC(=O)CC1C[C@H](C(=O)N2CCCCC2)[C@@]2(CCc3ccccc3)c3[nH]c4ccccc4c3CCN2C1=O (stereo partly specified),1.17% (inactive)
15,COc1ccc(C(CNC(=O)c2ccc(S(=O)(=O)Nc3ccccc3C)cc2)N2CCOCC2)cc1 (stereo unspecified),33.2% (active)
16,O=C(CCN1CCN(c2ccccc2)CC1)NNC(=S)Nc1ccccc1,3.64% (inactive)
17,COc1ccccc1-n1cn[nH]c1=S,6.13% (inactive)
18,C=C1c2cccc(OC)c2O[C@H](C(=O)OCC)[C@@H]1CCCCCC,9.96% (inactive)
19,Cc1cc(C)c2nc(SCC(=O)N(C)C3CCS(=O)(=O)C3)cc(C)c2c1 (stereo unspecified),4.97% (inactive)
20,Nc1nonc1-n1nnc(C(=O)N/N=C/c2ccc(Cl)cc2)c1-c1ccc2c(c1)OCO2,3.64% (inactive)
21,CC1(N2CCOCC2)CC2(O)C(=[N+]1[O-])CCc1nonc12 (stereo unspecified),11.9% (inactive)
22,CC(C)C(C)(C#N)NC(=O)CSc1nncn1-c1ccccc1 (stereo unspecified),3.15% (inactive)
23,O=C(COC(=O)c1ccccc1F)Nc1cc(S(=O)(=O)N2CCOCC2)ccc1N1CCCC1,5.42% (inactive)
24,COc1ccc(C)cc1-n1nnnc1SCc1nc2ccccc2c(=O)[nH]1,-13.6% (inactive)
25,COC(=O)N/N=C/c1cn(CCCOc2ccc(C)cc2)c2ccccc12,19.2% (inactive)
26,CN(CC(=O)Nc1ccc(OC(F)F)cc1)S(=O)(=O)/C=C/c1ccccc1,5.82% (inactive)
